In the library only some 19% were active in any assay of this set; here they are far more common.
Cycloheximide cs: counter-screen for Shiga toxin inhibitors: cycloheximide protein synthesis inhibition; cell reporter, cycloheximide protein synthesis inhibition counterscreen; max response, %; 300,000 compounds, 12% hits; AID 2314; in the data active = max response mostly above about 13%, no sharp cut-off; inactive = mostly below about 14%; note: read at 38.3 µM for the half of the compounds with a filed dose
Shiga inhibitor: Shiga toxin inhibition | inhibition, % at 38.7 µM | AID 2315 | 290,000 compounds, 9.2% hits | Vero cells, Shiga toxin protein synthesis inhibition reporter; in the data active = inhibition mostly above about 28%, no sharp cut-off; inactive = mostly below about 43%
Marburg entry inh: Marburg virus entry inhibition; AID 540276; Marburg virus pseudotyped entry inhibition, cell reporter; 300,000 compounds, 1.8% hits; Potency, µM (series often up to 37.8 µM), most hits filed as inhibitors; calls by dose curve; tested in HEK293 cells
Pf growth 96h: inhibits malaria parasite growth, 96 h; P. falciparum luciferase reporter growth, 96 h; Potency, µM (top dose mostly 28.7 µM), hits mostly inhibitors; 320,000 compounds, 6.9% hits
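Infected RBCs, 2% Hct / 0.05% parasitemia final; luciferase-reporter P. falciparum; cpd 96 h, 37 C, 5% CO2; luciferase detection reagent; luminescence.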
LASV entry inh: Lassa virus entry inhibition; Potency, µM (top dose mostly 37.9 µM), most hits filed as inhibitors; 300,000 compounds, 1.2% hits; Lassa virus pseudotype entry inhibition, cell reporter; AID 540256; calls by dose curve; tested in HEK293 cells; note: nearly all actives have a fitted effect of over 50% in size
Pf growth 48h: P. falciparum growth inhibition at 48 hours (one generation); Potency, µM (top dose mostly 28.7 µM), hits mostly inhibitors; 310,000 compounds, 5.9% hits; P. falciparum luciferase growth in erythrocytes, 48 h
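Luciferase-expressing P. falciparum in infected erythrocytes (2% hematocrit, 0.1% parasitemia final) in RPMI 1640/0.5% Albumax were exposed to compound for 48 hours at 37 C, 5% CO2; growth read as luminescence.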
Numbers stand for hits; – = inactive; ? = inconclusive; · = no result shown; [ ] = remark or other dose. Unless noted, calls come from the whole dose curve; as a rule, active = well fitted inhibition curve with a large enough effect; inconclusive = small, poorly fitted or top-dose-only effect, or another doubt; inactive = no such curve, though single readings can be large or run the other way.

SMILES	Cycloheximide cs	Shiga inhibitor	Marburg entry inh	Pf growth 96h	LASV entry inh	Pf growth 48h
COc1cccc(CNCc2cccc(OC)c2O)c1O	·	·	–	·	–	·
COC(=O)c1cccnc1Oc1ccccc1	–	–	–	0.657µM	–	?
CCNc1nc(NCC)n2c(SCC(=O)Nc3cccc(Cl)c3)nnc2n1	·	·	–	5.2µM	?	12µM
CC(C)(C)Cc1nnc(NC(=O)CCc2ccccc2)s1	13	–	·	–	·	–
N#Cc1nc(-c2ccc(OCc3ccccc3)cc2)oc1NCc1cccnc1	–	–	–	?	–	?
C=CCNc1nc(-c2ccccc2)nc(-n2ccnc2)n1	–	–	?	?	–	13µM
CCCC(=O)Nc1ccc(-c2nc3cc(C)c(C)cc3o2)c(O)c1	32.4	–	?	–	–	–
CCCCC(=O)NC1(C(F)(F)F)C(=O)N(Cc2ccco2)C(C)=C1C(=O)OC (centres undefined)	–	–	–	·	–	–
CC1=C(C(=O)Nc2ccccc2C(=O)N2CCCCC2)SCCO1	–	–	·	?	·	?
Nc1nc(SCC(=O)Nc2cc(Cl)c(Cl)cc2Cl)n[nH]1	·	·	–	·	?	·
Cc1[nH]n(C(C)(C)C)c(=O)c1Sc1ccccc1	–	–	–	12µM	–	–
O=C(NC1CC1)c1ccc(CSCc2cccc(F)c2)o1	11	–	·	–	·	·
Cc1cc(N2C(=O)C3C4CCC(C4)C3C2=O)no1 (centres undefined)	–	–	?	–	–	–
CCCC(=O)Nc1ccc(C)c(O)c1	–	–	?	–	?	·
O=C(Oc1ccc(C(=S)N2CCOCC2)cc1)c1ccc([N+](=O)[O-])cc1	–	·	·	1.5µM	·	–
CC(=O)c1cccc(NCC(=O)Nc2cc(S(=O)(=O)N3CCCCC3)ccc2C)c1	–	–	–	10.4µM	–	?
COc1ccc(S(=O)(=O)N(C)CC(=O)NC2CC2)cc1OC	–	–	–	–	–	–
O=S(=O)(NCCN1CCOCC1)c1cc(Cl)ccc1Cl	–	–	–	6.57µM	–	–
Cc1ccc(-c2nn3nnnc3c3ccccc23)cc1	–	–	–	–	–	·
O=[N+]([O-])c1ccccc1/C=C/C=N/Nc1nc(N2CCCCC2)nc(N2CCCCC2)n1	–	–	–	?	–	–
Fc1cccc(Cn2cc(C(=S)N3CCCCC3)c3ccccc32)c1	–	–	?	?	?	11.7µM
O=C(Cc1c[nH]c2ccccc12)NNC(=O)c1ccccc1	–	–	–	–	–	–
COc1ccccc1Nc1nc(N)nc(CSC(=S)N2CCC(C)CC2)n1	43	–	?	?	–	?
CC1CCN(C(=O)C2CCN(C(=O)c3cc4sccc4n3Cc3ccc(F)cc3)CC2)CC1	–	–	?	–	?	?
O=C(NNC(=O)C1C2CCC(C2)C1C(=O)O)c1ccc(Br)o1 (centres undefined)	42	76	–	–	–	–
SMILES	Cycloheximide cs	Shiga inhibitor	Marburg entry inh	Pf growth 96h	LASV entry inh	Pf growth 48h
CC1C(=O)Nc2ccc(S(=O)(=O)NCc3ccc(Cl)cc3)cc2NC1=O (centres undefined)	–	–	·	–	·	–
CC(C)OP(=O)(Nc1cccc2ccccc12)OC(C)C	–	–	?	?	–	?
CSc1ccc(/C=C(\C#N)C(=O)Nc2cccc(C)c2)cc1	21.7	–	–	?	–	–
CN1CCN(c2nc3c(c(=O)n(C)c(=O)n3C)n2Cc2ccccc2F)CC1	–	–	–	–	–	–
C=CCc1ccccc1OCC(CN1CCCCC1)OC(C)=O (centres undefined)	–	–	–	?	–	–
COc1nccnc1NS(=O)(=O)c1ccc(NCc2cc(Br)ccc2O)cc1	37	57	?	–	?	?
Cc1csc(NC(=O)c2cccn2C)n1	61.8	102.1	–	–	?	–
Cc1cc(NC(=O)CSc2nnc(-c3ccco3)o2)no1	–	–	–	–	–	–

High-throughput results deposited in PubChem BioAssay by National Center for Advancing Translational Sciences (NCATS).
